Source: PubChem BioAssay (NCI)
About 79,000 compounds went through this panel and 15% of them were active in at least one assay; those are over-represented in the sample as a whole. A number with no mark means an inactive call. Activity calls are given as the source filed them. Cut-off read from the data, not from the text of the source: active = growth inhibition above about 70%; inactive = the rest.

Assay: NCI Yeast Anticancer Drug Screen. Data for the wt2 strain (AID 169);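 note: 0% = growth of vehicle-treated yeast cultures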
Details: S. cerevisiae wt2 strain growth inhibition; at 100.0 µM; hits give high values
How it was run: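 Read-out: growth inhibition versus vehicle-treated control cultures after compound exposure of the yeast strain.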

Structure (SMILES) | growth inhibition
CCC/C(Cl)=N\OC(=O)Nc1cccc(C(F)(F)F)c1 | 77% (active)
[O-][n+]1c2ccc(O)cc2nc2ccc(Cl)cc21 | 61%
Clc1ccccc1C1OC1c1ccccc1Cl (centres undefined) | -16%
c1ccc2c(c1)c1ncccc1c1nccnc21 | 22%
CC(=O)Nc1ccc2c(c1)C(=Nc1ccc(C(=O)O)cc1)c1ccccc1-2 | 93% (active)
COc1ccc(OC)c2cc3ccccc3cc12 | 9%
COc1cc(C2c3cc4c(cc3OC(NNc3ccccc3)C2C)OCO4)cc(OC)c1OC (centres undefined) | 90% (active)
O=C1c2cc([N+](=O)[O-])ccc2-c2cccc(F)c21 | 46%
CCCCCCCCCCCC(=O)N(C)C | 99% (active)
CCCCCCCCCCCC1=C(O)C(=O)C=C(O)C1=O | 81% (active)
Cc1ccc(CSC(N)=Nc2ccccc2)cc1C | 66%
CCCCCCCCCCC1CCC(=O)O1 (centres undefined) | 99% (active)
O=[N+]([O-])c1cc(CCl)ccc1CCl | 99% (active)
Nc1ccc2c(c1)C(=O)c1cccc(N)c1C2=O | 72% (active)
CCCCCCCCCCNC(=O)OCC | 99% (active)
CC1=C(C)Cc2c(O)ccc(O)c2C1 | -4%
COc1ccc2c(c1)C(=O)c1ccccc1C2 | 7%
CCC(=O)OCCn1c2nc(=O)[nH]c(=O)c-2nc2cc(C)c(C)cc21 | 93% (active)
O=C(OCCN1CCCCCC1)C(c1ccsc1)C1CCCCC1 (centres undefined) | 72% (active)
Oc1c(Br)cc(Br)cc1C1CCCCC1 | 96% (active)

Structure (SMILES) | growth inhibition
CC1(C)[C@@H]2CC[C@]1(C)[C@H](OC(=O)CSC#N)C2 | 97% (active)
S=C(N/N=C(/c1ccccc1)c1ccccn1)N1CCCCCC1 | 5%
Cc1ccc2[nH]c3c(C)c4cc[n+](C)cc4c(C)c3c2c1 | 95% (active)
CNC(=O)OCc1c(COC(=O)NC)c(-c2ccc(-c3ccccc3)cc2)n(C)c1C | 23%
COc1ccccc1/C=C1\Sc2scc(-c3cccc([N+](=O)[O-])c3)[n+]2C1=O | 95% (active)
O=[N+]([O-])c1ccc2c(c1)C(N1CCN(CCO)CC1)Cc1ccc(F)cc1S2 (centres undefined) | 36%
Cc1ccc(CCC2=CCCc3c2ccc2ccccc32)cc1 | -8%
O=[N+]([O-])c1cccc2nccc(NCCCO)c12 | 6%
Cc1ccc(-n2cc(-c3ccc(Cl)cc3)c(C#N)c2N)cc1 | 4%
Cc1ccc(S/N=C\c2ccccc2O)cc1 | -1%
O=C(O)C1OC1(c1cccc(Cl)c1)c1ccccc1Cl (centres undefined) | 93% (active)
NC(=S)N/N=C\c1nccc2ccccc12 | 99% (active)
Clc1cccc(C(Nc2nncs2)Nc2nncs2)c1Cl | 54%
O=C(OCC=C1CCCC1)c1cc([N+](=O)[O-])cc([N+](=O)[O-])c1 | 98% (active)
O=C(Nc1ccccc1)C(=O)C(C(=O)c1ccccc1)C(c1ccccc1)c1ccccc1 (centres undefined) | 43%
N#CN1C2CCC1CC(=O)C2 | -25%
COc1ccccc1C(=O)OCC1CCCN2CCCCC12 (centres undefined) | 98% (active)
CCNc1nnc(CSc2nc(-c3ccccc3)c(-c3ccccc3)[nH]2)s1 | 83% (active)
O=C1c2ccccc2-c2n[nH]c3cccc1c23 | 36%
